Most compounds without a hit are left out; they make up all but 10% or so of the library.
NS1 function inh: influenza NS1 inhibition. 0.4% of 270,000 active. Potency, µM (highest dose often 46.1 µM); also: actives are rising curves; nearly all actives have a fitted effect of over 50% in size
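Compounds were scored for reversing the slow growth caused by influenza A NS1 in S. cerevisiae, measured by optical density at 600 nm. Assay medium contained 2% galactose at pH 6.0; NS1-free yeast of the same strain were the positive control.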
Pf growth 96h: inhibits malaria parasite growth, 96 h | P. falciparum luciferase reporter growth, 96 h | Potency, µM (highest dose often 28.7 µM), actives largely listed as inhibitors | 6.9% of 320,000 active; active = well fitted inhibition curve with a large enough effect; inconclusive = small, poorly fitted or top-dose-only effect, or another doubt; inactive = no such curve, though single readings can be large or run the other way
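Plates of compound plus infected erythrocytes (2% hematocrit, 0.05% parasitemia final) incubate 96 hours, 37 C, 5% CO2. Detection reagent added; reduced luminescence from the parasites' luciferase reporter flags inhibition.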
Pf growth 48h: P. falciparum growth inhibition at 48 hours (one generation). P. falciparum luciferase growth in erythrocytes, 48 h. Potency, µM (highest dose often 28.7 µM), actives largely listed as inhibitors. 5.9% of 310,000 active. AID 504832; active = well fitted inhibition curve with a large enough effect; inconclusive = small, poorly fitted or top-dose-only effect, or another doubt; inactive = no such curve, though single readings can be large or run the other way
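Read-out is firefly luciferase luminescence from an integrated reporter in P. falciparum, so falling signal marks reduced parasite growth. Infected erythrocytes were at 2% hematocrit and 0.1% parasitemia (final) in Albumax-supplemented RPMI 1640.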
SARS PLP yeast: SARS-CoV PLP inhibition in yeast | S. cerevisiae expressing SARS-CoV PLpro, growth rescue | Potency, µM (highest dose often 32.9 µM), usual class: activators | 0.19% of 330,000 active; also: nearly all actives have a fitted effect of over 55% in size
A number is an active result; . = inactive; ? = inconclusive; / = no result given. Unless noted, calls follow the shape of the full dose curve.

SMILES | NS1 function inh | Pf growth 96h | Pf growth 48h | SARS PLP yeast
COc1cc(C(=O)OCC(=O)Nc2ccc(SC(F)F)cc2)cc(OC)c1OC | . | . | . | .
Cc1ccn2c(NC3CCCC3)c(-c3ccncc3)nc2c1 | / | ? | . | .
COc1ccc(CNC(=O)[C@@H](NC(=O)C2CCN(S(=O)(=O)c3ccccc3)CC2)C(C)C)cc1 | . | ? | . | .
CCCCNc1c(-c2ccc(-c3ccc(C(C)=O)cc3)c(OC)c2)nc2cnccn12 | / | ? | 9.3µM | .
CSc1ccccc1C(=O)C1CCCN(Cc2cccc(C)n2)C1 (stereo unspecified) | . | . | ? | .
CCOc1ccccc1/C=C/c1onc(C)c1S(=O)(=O)N1CCC(C(=O)N(CC)CC)CC1 | . | . | 10µM | .
Cc1ccc(C(=O)CSC2=C(C#N)C(c3ccco3)C3=C(CC(C)(C)CC3=O)N2)cc1 (stereo unspecified) | . | . | / | .
CC(=O)Nc1ccc(S(=O)(=O)NCC(=O)NCCc2ccc(S(N)(=O)=O)cc2)cc1 | / | 0.828µM | . | .
O=C(NCCC1=CCCCC1)c1ccc2c(c1)N(Cc1ccccc1)C(=O)CS2 | . | 5.9µM | / | .
OC(CN1CCCCC1)Cn1c2ccccc2c2cc(Br)ccc21 (stereo unspecified) | . | 9.3µM | 12µM | .
O=NCc1ccc([N+](=O)[O-])o1 | / | 13.5µM | ? | /
Cc1ccc2c3c1C1(C(=O)N3C(C)(C)CC2C)C(C#N)=C(N)Oc2cc(O)ccc21 (stereo unspecified) | . | . | . | .
Cc1ccc(S(=O)(=O)N2CCN(C(=O)[C@H](Cc3ccccc3)NC(=O)c3ccco3)CC2)cc1C | / | ? | ? | .
Cn1c(=S)c2[nH]c(SCCN3CCCC3)nc2n(C)c1=O | . | ? | 11.7µM | .
O=C(Nc1cc(S(=O)(=O)N2CCOCC2)ccc1N1CCCC1)c1cc(F)c(F)cc1Cl | / | . | ? | .
CNCC(O)Cn1c2c(c3ccccc31)CCCC2 (stereo unspecified) | . | . | 10µM | .
CCn1ccnc1CN1CCCC(C(=O)c2cc(C)c(OC)c(C)c2)C1 (stereo unspecified) | . | ? | 12µM | .
CC12CCC(=O)N1C(C(=O)N1CCN(S(=O)(=O)c3cccc(C(F)(F)F)c3)CC1)CS2 (stereo unspecified) | / | . | . | .
CCOC(=O)c1nc(Nc2cc(Cl)ccc2OC)c2ccccc2n1 | . | . | . | .
COc1ccc(C)cc1S(=O)(=O)N(C)CC(N)=O | . | 10µM | . | .
Cc1ccc(S(=O)(=O)N(CC(=O)N2CCOCC2)c2ccc(C(C)C)cc2)cc1 | . | 10.4µM | . | .
CCN1CCN(Cc2ccc(C)cc2C)CC1 | . | ? | . | .
Cc1cc2nc(C3CCN(Cc4nnnn4Cc4ccccc4)CC3)[nH]c2cc1C | . | 5.2µM | ? | .
CNC(=O)c1c[nH]c2ccc(S(=O)(=O)Nc3ccccc3F)cc2c1=O | . | ? | . | .
CCOc1c(OC(C)=O)ccc(/C=C/c2ccc3cccc(OC(C)=O)c3n2)c1[N+](=O)[O-] | . | 8.3µM | 6.6µM | .
SMILES | NS1 function inh | Pf growth 96h | Pf growth 48h | SARS PLP yeast
Cc1ccc(Cn2ncc3c(N4CCN(C)CC4)ncnc32)cc1 | / | 7.4µM | . | .
COC(=O)[C@]1(C)CCC(c2ccc(C)cc2)=C(CC(=O)O)C1 | . | / | / | /
Cc1ccc(C2(c3ccccc3)NC(=O)N(CC(=O)N3CC(=O)Nc4ccccc43)C2=O)cc1C (stereo unspecified) | / | 3.7µM | 2.3µM | .
O=C(Nc1ccc(N2CCN(C(=O)c3ccccc3)CC2)cc1)c1cccs1 | . | . | . | .
Cc1cc(NC(=O)C(C)C)ncc1NC(=O)c1ccco1 | . | . | . | .
COc1ccc(F)cc1S(=O)(=O)Nc1cc2c3c(c1)CCC(=O)N3CCC2 | / | . | . | .
COc1ccc(CCNC(=O)c2ccc(CNS(=O)(=O)c3ccc(C(C)(C)C)cc3)cc2)cc1OC | . | 13µM | ? | .
CN(c1ccccc1)S(=O)(=O)c1cccc(NC(=O)CN2CCc3ccccc3C2)c1 | / | 10.4µM | . | .
Cn1c(NCc2ccccc2)nc2c1c(=O)n(Cc1ccccc1)c(=O)n2C | . | 3.7µM | 7.4µM | .
CCCCn1c(N)c(N(CC(C)C)C(=O)C2CCN(S(=O)(=O)c3ccc(OCC)cc3)CC2)c(=O)[nH]c1=O | / | ? | ? | .
COc1ccc(/C=C2/Sc3ccc(C(=O)NCCCN4CCOCC4)cc3NC2=O)cc1OC | . | ? | ? | ?

High-throughput results as filed in PubChem.
